Experimental data from PubChem BioAssay.
The source made the active and inactive calls.

assay: plasmodial surface anion channel blockers, osmotic lysis – cell-based, P. falciparum Indochina, OD700, 18 h, primary screen (AID 1157); conditions: P. falciparum Indochina infected erythrocytes, osmotic lysis OD700, 18 h; higher = more signal, called active from +8 up or from −8 down

z-score, inactive:
COC(=O)[C@@]1(Cc2ccc(F)cc2)[C@H]2c3cc(C(=O)N(C)C)n(CCF)c3C[C@H]2CN1C(=O)c1ccccc1 -1.29
COC(=O)[C@@]1(Cc2ccccc2)[C@H]2c3cc(C(=O)N(C)C)n(Cc4ccc(Cl)c(C(F)(F)F)c4)c3C[C@H]2CN1C(=O)c1ccccc1 1.18
COc1ccc(NN2C(C(O)c3ccc(F)cc3)C=CC3C(=O)N(C4CCCCC4)C(=O)C32)cc1 (stereo not given) 0.856
[N-]=[N+]=NCc1ccccc1C[C@@]1(C(N)=O)N=C(c2ccc(OCCCO)cc2)O[C@@H]1c1ccccc1N=[N+]=[N-] 2.31
O=C1O[C@H](c2ccccc2)[C@H](c2ccccc2)N2[C@H]1[C@@H](C(=O)Nc1nc3ccccc3s1)[C@]1(C(=O)Nc3ccccc31)[C@H]2c1ccccc1OCCO 1.79
CC(C)c1ccc(NN2C(C(O)C(C)c3ccccc3)C=CC3C(=O)N(c4ccccc4)C(=O)C32)cc1 (stereo not given) 0.998
COCCCNC(=O)[C@]1(Cc2ccccc2N=[N+]=[N-])N=C(c2ccc(OCCCO)cc2)O[C@@H]1c1ccccc1 3.2
COC(=O)[C@@]1(Cc2ccc(OC)cc2)[C@H]2c3cc(C(=O)N(C)C)n(Cc4c(CO)[nH]cc(C)c4=O)c3C[C@H]2CN1C(=O)c1ccccc1 0.643
COC(=O)C(CC#Cc1ccc2c(c1)[C@]1(C(=O)N2)[C@H](c2ccc(OCCO)cc2)N2[C@H](c3ccccc3)[C@H](c3ccccc3)OC(=O)[C@H]2[C@@H]1C(N)=O)C(=O)OC 0.615
O=C1N(Cc2ccccc2)Cc2ccccc2C[C@@]12COC(c1ccc(OCCCO)cc1)=N2 1.48
COCCCNC(=O)[C@@]1(c2ccc([N+](=O)[O-])cc2)CC(=O)N(C2CCCCC2)[C@@H]1c1ccc(CO)cc1I 1.11
CO[C@H]1O[C@H](CO)[C@@H](OC(=O)Nc2ccccc2)[C@@H]2OC(=O)[C@@H](Cc3ccccc3)C/C=C/C[C@H](Cc3ccccc3)C(=O)O[C@@H]12 0.0794
O=C1O[C@@H](c2ccccc2)[C@@H](c2ccccc2)N2[C@@H](c3ccc(OCCO)cc3)[C@]3(C(=O)Nc4ccc(C#CC5=CCCCC5)cc43)[C@@H](C(=O)Nc3nc4ccccc4s3)[C@H]12 2.11
COCCOC(=O)N1C(=O)[C@@]2(c3cc(C#CC4(O)CCCCCC4)ccc31)[C@H](C(N)=O)[C@H]1C(=O)O[C@H](c3ccccc3)[C@H](c3ccccc3)N1[C@@H]2c1ccc(OCCO)cc1 1.01
COC(=O)C(CC#Cc1ccc2c(c1)[C@]1(C(=O)N2)[C@H](C(N)=O)[C@H]2C(=O)O[C@H](c3ccccc3)[C@H](c3ccccc3)N2[C@@H]1c1ccccc1OCCO)C(=O)OC 1.47
Cc1ccc(S[C@]2(C(=O)NCC(C)C)CC(=O)N(C(C)C)[C@@H]2c2ccc(CO)cc2I)cc1 0.279
CN1C2C=C(c3ccc(CO)cc3)C(C3C(=O)N(C(N)=O)C(=O)C32)C1C1CC1 (stereo not given) 0.0864
[N-]=[N+]=NCc1ccccc1[C@H]1OC(c2ccc(OCCCO)cc2)=N[C@@]1(CCS(=O)(=O)c1ccccc1)C(=O)O 1.06
COC(=O)[C@@]1(Cc2ccc(F)cc2)[C@H]2c3cc(C(=O)N4CCCC4)n(Cc4ccc(OC(F)(F)F)cc4)c3C[C@H]2CN1C(=O)c1ccccc1 0.642
C[N+](C)(C)CCCC[C@@H]1NC(=O)[C@H]2C[C@@H](C(=O)O)[C@@H](c3ccc(O)cc3)N2C1=O 0.302
CN1C(=O)C2CC=C(C3=CCO[C@@H]3[C@H]3CCCN3S(=O)(=O)c3ccccc3[N+](=O)[O-])CC2C1=O (stereo not given in full) -0.0627
COC(=O)[C@@]1(Cc2ccc(F)cc2)[C@H]2c3cc(C(=O)N4CCCC4)n(Cc4ccc(C(F)(F)F)nc4)c3C[C@H]2CN1C(=O)c1ccccc1 0.716
C=C(CCCC)/C(=C/C[C@@H](OC(C)=O)c1cccc(OCCO)c1)c1cc(C(=O)OC)ccc1OC 1.02
O=C/C=C/c1ccc(-c2ccccc2)cc1 -2.17
O=C1O[C@H](c2ccccc2)[C@H](c2ccccc2)N2[C@H]1[C@@H](C(=O)N1CCCCCCC1)[C@]1(C(=O)Nc3ccc(C#CCCO)cc31)[C@H]2c1ccc(O)cc1 0.295
C=CCNC(=O)[C@H]1[C@@H]2C(=O)O[C@@H](c3ccccc3)[C@@H](c3ccccc3)N2[C@@H](c2ccc(O)cc2)[C@]12C(=O)Nc1ccc(C#CCC(C(=O)OC)C(=O)OC)cc12 0.432
C[C@]1(C(=O)O)c2ccccc2C(=O)N(Cc2cc(C(F)(F)F)cc(C(F)(F)F)c2)[C@H]1c1ccc(CO)cc1 0.157
C=CCOC(=O)[C@H]1[C@@H]2C(=O)O[C@@H](c3ccccc3)[C@@H](c3ccccc3)N2[C@@H](c2ccc(OCCOC(=O)[C@H]3C[C@H]4C(=O)NCC(=O)N4[C@H]3c3ccc(O)cc3)cc2)[C@]12C(=O)Nc1ccccc12 0.987
COc1ccc([Si](C)(C)[C@H]2[C@H](CC(=O)N3CCC[C@H]3CO)O[C@@]3(C(=O)N(Cc4cccc(N5CCCCC5=O)c4)c4ccccc43)[C@@H]2C)cc1 0.525
C=CCNC(=O)[C@H]1[C@@H]2C(=O)O[C@@H](c3ccccc3)[C@@H](c3ccccc3)N2[C@@H](c2ccc(O)cc2)[C@]12C(=O)N(C(=O)OCCOC)c1ccc(C#Cc3ccc(OC)cc3)cc12 0.0195
O=C(CS)NCCCCCCNC(=O)[C@H]1C[C@H]2C(=O)NCC(=O)N2[C@H]1c1cccc(OCCO)c1 -1.36
COc1cc(Cc2cc3c(c(-c4ccccc4)n2)[Si](C(C)C)(C(C)C)OC3)cc(OC)c1OC 0.332
Cc1c(NC(=O)/C(C#N)=C/C=C/c2ccc([N+](=O)[O-])cc2)c(=O)n(-c2ccccc2)n1C 0.598
CCOC(=O)C[C@H]1[C@H](OC(=O)c2ccccc2-c2ccccc2)[C@@H](NC(=O)CC(C)C)c2cc(OCCCO)ccc2N1C(=O)c1ccccc1 -2.84
COCCOC(=O)N1C(=O)[C@@]2(c3cc(C#CCNC(N)=O)ccc31)[C@H](c1ccc(O)cc1)N1[C@H](c3ccccc3)[C@H](c3ccccc3)OC(=O)[C@H]1[C@@H]2C(=O)N1CCc2cc(OC)c(OC)cc2C1 0.148
